The text below walks through data of PubChem BioAssay (NCATS).

“And” between values parts separate entries of the source, which are not always exact repeats. Equal entries are not always repeated. Records with an inconclusive call do not appear. The source made the active and inactive calls. The call rests on the fitted dose curve; in most records, active means well fitted curve in the direction sought with a large enough effect in the signal ratio, with a control signal flat; inconclusive means small, poorly fitted or top-dose-only effect, or a change in a side signal; inactive means no such curve, though single readings can be large or run the other way; the % refers to the signal ratio.

The target in this assay is Glucocorticoid receptor (Homo sapiens) (UniProt P04150). The assay is described as follows: qHTS assay for small molecule agonists of glucocorticoid receptor signaling (AID 588532). The following applies: HeLa MMTV-bla, beta-lactamase ratio, agonist, 18 h; active compounds read high; percent of dexamethasone control, DMSO zero. An excerpt: NIH Chemical Genomics Center [NCGC] U.S. Environmental Protection Agency [EPA] National Institutes of Environmental Health Sciences [NIEHS] National Toxicology Program [NTP] NCGC Assay Overview The Glucocorticoid receptor (GR), a nuclear receptor subfamily member and its natural ligands includes […] etc. The GR is a validated drug target for inflammation. GR ligands such as dexamethasone are clinically available as anti-inflammatory drugs. Glucocorticoids implicate role in carbohydrate, protein and lipid metabolisms and programmed cell death. They are also a component of many chemotherapy regimens for the treatment of leukemias, lymphomas, and myelomas because of their role in the induction of apoptosis.
Glucocorticoid receptor (Homo sapiens), sequence (P04150 whole entry, looked up): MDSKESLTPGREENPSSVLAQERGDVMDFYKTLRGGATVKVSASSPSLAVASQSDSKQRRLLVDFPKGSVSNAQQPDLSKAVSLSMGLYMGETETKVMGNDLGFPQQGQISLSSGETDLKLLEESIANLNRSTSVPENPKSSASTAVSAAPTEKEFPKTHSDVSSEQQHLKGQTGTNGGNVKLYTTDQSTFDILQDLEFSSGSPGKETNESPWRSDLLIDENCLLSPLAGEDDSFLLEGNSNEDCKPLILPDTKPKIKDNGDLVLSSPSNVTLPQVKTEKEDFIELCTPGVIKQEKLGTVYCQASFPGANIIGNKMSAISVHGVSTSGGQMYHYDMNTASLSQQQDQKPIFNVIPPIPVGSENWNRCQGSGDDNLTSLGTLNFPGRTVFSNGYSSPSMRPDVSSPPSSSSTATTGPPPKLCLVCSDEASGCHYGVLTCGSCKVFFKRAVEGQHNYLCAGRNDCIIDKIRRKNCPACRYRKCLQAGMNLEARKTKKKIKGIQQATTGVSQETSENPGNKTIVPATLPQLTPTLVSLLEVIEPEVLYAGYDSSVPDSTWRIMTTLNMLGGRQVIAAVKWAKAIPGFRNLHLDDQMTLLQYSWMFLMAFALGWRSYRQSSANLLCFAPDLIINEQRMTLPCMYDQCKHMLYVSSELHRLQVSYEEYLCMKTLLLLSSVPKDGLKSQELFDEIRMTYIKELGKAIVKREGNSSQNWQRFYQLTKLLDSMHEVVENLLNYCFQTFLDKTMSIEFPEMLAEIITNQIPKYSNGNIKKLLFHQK
NCGC Assay Protocol Summary Using a beta-lactamase reporter-gene under control of glucocorticoid response element (GRE), a cell-based assay [CellSensor MMTV-bla HeLa cell line assay developed by Invitrogen] was used to measure GR ligands signaling. CellSensor MMTV-bla HeLa cells were used with assay medium containing 1% charcoal/dextran treated FBS, 0.1 mM NEAA, 1 mM sodium pyruvate and 25mM HEPES. The assay was performed in clear bottom black Greiner 1536-well plates. Dexamethasone and Mifepristine were used in the screen as agonist and antagonist positive controls respectively. Library compounds were measured for their ability to stimulate the reporter gene activity. Compounds were screened in a titration series in 1536-well format. The fluorescence intensity (405 nm excitation, 460/530 nm emission) was measured using an EnVision plate reader. Data was normalized relative to Dexamethasone control (0.1 uM, 100%), and DMSO only wells (basal, 0%). Concentration-response titration points for each compound were fitted to the Hill equation yielding concentrations of half-maximal stimulation (EC50) and maximal response (efficacy) values. qHTS protocol for GR beta-lactamase assay in agonist mode [Step] [Parameter] [Value] [Description] 1. Reagent; 6 uL; 1500 cells/well 2. Incubation; 37 C for 3-5 hrs 3. Compounds; 23 nL; 0.59 nM to 92 uM 4. Controls (Dexamethasone); 23 nL, - One column with dose response, start 4.6uM, 1:3 dilutions in duplicates - Final concentrations of 0.1 uM and 2 nM in two columns 5. Incubation; 37 C for 18 hrs 6. Detection reagent; 1 uL of CCF4-dye 7. Incubation; RT for 2 hrs 8. Detection; Fluorescence; Envision plate reader
Background: In qHTS, concentration-response curves come from the screen itself.
On to `Clc1ccc(C(c2ccc(Cl)cc2)C(Cl)(Cl)Cl)cc1`, for which the activation is 4.79% (inactive) and 0.666% (inactive). Under `NCCc1ccc(O)cc1` stands 18.1% (inactive). To `COP(=S)(OC)SCN1C(=O)c2ccccc2C1=O` belongs 10.5% (inactive); to `C[C@]1(O)CC[C@H]2[C@@H]3CCC4=CC(=O)CC[C@]4(C)[C@@]3(F)[C@@H](O)C[C@@]21C`, 0.36% (inactive); to `CC(C)NC(C)C`, -3.7% (inactive). Under `COc1cc(OC)c(OC)cc1C=O` stands 3.74% (inactive); under `O=P1(N(CCCl)CCCl)NCCCO1` (stereo not drawn), 2.61% (inactive) and 1.05% (inactive). Turning to `CCCC(C)(COC(N)=O)COC(N)=O`, the activation is -13.9% (inactive). Under `CCOC(=O)CC(SP(=S)(OC)OC)C(=O)OCC` (stereo not drawn) stands -4.46% (inactive) and 3.12% (inactive) and 14.7% (inactive).

Take `CC1(C)C(C=C(Cl)Cl)C1C(=O)OC(C#N)c1cccc(Oc2ccccc2)c1` (stereo not drawn): the activation is -2.93% (inactive). Under `Nc1ccccc1` stands -2.91% (inactive); under `CN1C[C@H](C(=O)N[C@]2(C)O[C@@]3(O)[C@@H]4CCCN4C(=O)[C@H](Cc4ccccc4)N3C2=O)C=C2c3cccc4[nH]cc(c34)C[C@H]21`, -6.8% (inactive); under `COC(=O)C(c1ccccc1)C1CCCCN1` (stereo not drawn), 2.14% (inactive). To `CCC(C)(C)c1ccc(O)cc1` belongs -4.8% (inactive); to `COP(=S)(OC)Oc1ccc(SC)c(C)c1`, -2.46% (inactive) and 5.56% (inactive); to `O=C1c2ccccc2C(=O)C1C(=O)C(c1ccccc1)c1ccccc1`, -2.9% (inactive). To `COP(=S)(OC)Oc1cc(Cl)c(Cl)cc1Cl` belongs -3.3% (inactive).

Regarding `CCOP(=S)(OCC)Oc1ccc2c(C)c(Cl)c(=O)oc2c1`, the activation is -1.75% (inactive).
